From PubChem
In the library only some 0.036% were active in any assay of this set; here they are far more common.
Lamin A splicing: changes lamin A minigene splicing in HeLa cells; HeLa LMNA splicing GFP/RFP minigene ratio, 48 h; 0.01% of 200,000 active; Potency, µM (series often up to 46.1 µM), for inactives: top-dose ratio change, negative = inhibition, hits mostly inhibitors; active means well fitted inhibition curve with a large enough effect in the signal ratio, with a control signal flat, not every such curve was filed as active; inconclusive means small, poorly fitted or top-dose-only effect, or effect the other way, or a change in a side signal; the % refers to the signal ratio; further: potency means the concentration at half of the fitted maximal effect; on the % scale 0 is the no-effect control and ±100 the full control effect
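S3 HeLa cells stably expressing lamin A-EGFP splicing minigene plus DsRed2, 600 cells/well, 48 h compound exposure at 37C. Laser-scanning cytometry; analysed as GFP (500-530 nm)/RFP (575-640 nm) total intensity ratio; 0.5% DMSO vehicle.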
CBFb RUNX1 block: CBF-beta/RUNX1 interaction disruption. Q01196+Q13951. AlphaScreen CBFb-His/RUNX1-biotin binding, biochemical. Potency, µM (doses to about 59.8 µM), without a hit: at the top dose activity, negative = inhibition, hits mostly inhibitors. 230,000 tested, under 10 active. AID 1477; further: % of control where 0% means no effect
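Compounds were screened at multiple concentrations against a preformed CBF-beta(His)/RUNX1(biotin) complex (30 nM of each) for 15 min at room temperature, followed by 90 min with nickel and streptavidin beads and AlphaScreen reading.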
MBNL1 CUG block: blocks human MBNL1 binding to CUG repeat RNA; Q9NR56; TR-FRET MBNL1-His/biotin-(CUG)12 binding, 665/545 ratio; Potency, µM (highest dose often 57.5 µM), for inactives: at the highest dose activity change, negative = inhibition, actives largely listed as inhibitors; 0.036% of 280,000 active; AID 2675; active means well fitted inhibition curve with a large enough effect in the signal ratio, with a control signal flat, not every such curve was filed as active; inconclusive means small, poorly fitted or top-dose-only effect, or effect the other way, or a change in a side signal; inactive means no such curve, though single readings can be large or run the other way; the % refers to the signal ratio; further: potency means the concentration at half of the fitted maximal effect; on the % scale 0 is the no-effect control and ±100 the full control effect
Target sequence (Q9NR56 whole entry, looked up): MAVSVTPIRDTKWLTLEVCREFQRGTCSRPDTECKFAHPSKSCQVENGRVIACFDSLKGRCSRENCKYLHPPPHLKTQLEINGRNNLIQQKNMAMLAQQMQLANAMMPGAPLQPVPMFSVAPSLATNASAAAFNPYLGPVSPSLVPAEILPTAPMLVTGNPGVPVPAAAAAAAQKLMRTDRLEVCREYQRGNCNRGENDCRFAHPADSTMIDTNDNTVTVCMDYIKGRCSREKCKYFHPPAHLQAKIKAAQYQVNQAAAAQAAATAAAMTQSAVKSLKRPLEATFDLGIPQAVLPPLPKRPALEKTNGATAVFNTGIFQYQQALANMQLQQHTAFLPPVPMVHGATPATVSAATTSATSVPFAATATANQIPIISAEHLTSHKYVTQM
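Inhibition of protein-RNA binding appears as loss of TR-FRET between terbium anti-His antibody on MBNL1-His and streptavidin-XL665 on biotin-(CUG)12. Activity is normalized to buffer-only and uninhibited-complex controls.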
MBNL1 TRFRET: confirmation of inhibitors of human MBNL1-poly(CUG) RNA binding; TR-FRET MBNL1-His / biotin-(CUG)12 binding, 60 min; AID 493199; 50% of 140 active; Potency, µM (doses to about 57.6 µM), inactives show at the highest dose activity change, negative = inhibition, actives largely listed as inhibitors; shares compounds with MBNL1 CUG block
MBNL1-CUG Alpha: blocks MBNL1 binding to (CUG)12 RNA in AlphaScreen; shares compounds with MBNL1 CUG block; AlphaScreen MBNL1-His / biotin-(CUG)12 binding; Potency, µM (series often up to 57.7 µM), inactives show at the top dose activity, negative = inhibition, actives largely listed as inhibitors; 30% of 140 active
Menin-MLL HTRF: counter-screen for MBNL1-poly(CUG) RNA binding inhibitors; His-Menin/biotin-MLL peptide TR-FRET counterscreen; 20% of 120 active; shares compounds with MBNL1 CUG block; Potency, µM (titrated, usually from 57.6 µM), for inactives: at the top dose activity, negative = inhibition, most hits filed as inhibitors
Numbers without * were called inactive; ? = inconclusive; · = no result given; [ ] = dose if it differs, or a comment. Unless noted, the call rests on the fitted dose curve; in most records, active means well fitted curve in the direction sought with a large enough effect; inconclusive means small, poorly fitted or top-dose-only effect, or another doubt; inactive means no such curve, though single readings can be large; an effect the other way counts as inactive or inconclusive.

SMILES	Lamin A splicing	CBFb RUNX1 block	MBNL1 CUG block	MBNL1 TRFRET	MBNL1-CUG Alpha	Menin-MLL HTRF
COC(=O)c1ccc(=O)c2nc3/c(=C/O)c(O)cc(=O)c3[nH]c12	·	·	?	0.26µM*	0.29µM*	5%
COc1ccc(-c2nnc3n2N=C(c2ccc(OC)cc2OC)CS3)cc1	·	-10%	·	·	·	·
O=C(/C=C/c1cccs1)Nc1nc(-c2ccccc2)cs1	?	25%	1%	·	·	·
COc1cc(C(=O)Nc2ccc3nc(N4CCN(C)CC4)cc(C)c3c2)cc(OC)c1OC	·	·	22µM*	10µM*	-12%	29µM*
CC(C)CCN1CCc2nc(COc3ccccc3)c3c(c2C1)COC(C)C3 (stereo unspecified)	·	7%[13.1 µM]	·	·	·	·
Cc1cc(=O)n(Cc2ccc(Cl)cc2)c2c1c(C)nn2-c1ccccc1	5%[46 µM]	·	·	·	·	·
O=C1/C(=C\c2cccnc2)SC(=S)N1C1CCS(=O)(=O)C1 (stereo unspecified)	·	-9%	?	·	·	·
CC[C@H](C)[C@H](NC(=O)[C@H](CCCNC(=N)N)NC(=O)[C@@H]1CCCN1C(=O)[C@H](Cc1ccccc1)NC(=O)[C@H](Cc1cnc[nH]1)NC(=O)[C@H](CCCNC(=N)N)NC(=O)[C@@H](NC(=O)[C@H](C)NC(=O)[C@H](CCC(=O)O)NC(=O)[C@H](CC(N)=O)NC(=O)[C@@H](N)CCCCN)C(C)C)C(=O)N[C@@H](Cc1c[nH]c2ccccc12)C(=O)N[C@@H](CC(C)C)C(=O)O	·	2%	·	·	·	·
CCOc1ccccc1C(=O)Nc1cc(-c2nc3cccnc3s2)ccc1C	-29%[46 µM]	·	·	·	·	·
COc1ccc(NC(=O)NC(C(F)(F)F)C(F)(F)F)cc1	-5%	4%	32µM*	?	-2%	?
CC(=O)N1CCN(c2csc3ccc(F)cc3c2=O)CC1	0%[46 µM]	·	·	·	·	·
O=C(NCCCN1CCCCCC1)c1ccc(CS(=O)(=O)Cc2ccccc2F)o1	-11%	?	40µM*	?	0%	-2%
O=S(=O)(Nc1cccc2cccnc12)c1ccc(Br)s1	·	6%	·	·	·	·
C/C1=C2N=C(/C=C3N=C(/C(C)=C4\[N-]C(C)(C5N=C1C(C)(CCC(=O)NCC(C)OP(=O)([O-])O[C@H]1C(O)C(n6cnc7cc(C)c(C)cc76)O[C@@H]1CO)C5CC(N)=O)C(C)(CC(N)=O)C4CCC(N)=O)C(C)(CC(N)=O)C\3CCC(N)=O)C(C)(C)C/2CCC(N)=O.[CH2-]C1OC(n2cnc3c(N)ncnc32)C(O)C1O.[Co] (stereo partly specified)	?	-13%	·	0.12µM*	5.2µM*	·
COc1cccc(C2=Nn3c(nnc3-c3ccccc3C)SC2)c1	·	-12%	·	·	·	·
Cc1ccc(NC(=O)c2cc(C)nc3c2c(C)nn3-c2cccc(Cl)c2C)c(C)c1	-1%[46 µM]	·	·	·	·	·
COc1ccc(N2CCN(CC(=O)Nc3ccc(-n4cnnn4)cc3)CC2)cc1	-1%	2%	-7%	-1%	?	2%
Cc1ccc(S(=O)(=O)Oc2ccccc2/C=N/NC(N)=S)cc1	?	0%	1%	·	·	·
Cc1cccc(CN2CCC(CNC(=O)Cn3ncc4c([nH]c5ccc(C)cc54)c3=O)CC2)c1	-5%[46 µM]	·	·	·	·	·
CC(=O)c1cccc(NC(=O)Nc2cccnc2)c1	9%	-9%	25µM*	26µM*	2%	?
Cc1nc(-c2ccc(S(=O)(=O)N(Cc3ccccc3)C(C)C)cc2)co1	1%[46 µM]	·	·	·	·	·
CC1CCN(CCCNC(=O)c2ccc(CS(=O)(=O)Cc3ccccc3F)o2)CC1	-10%	0%	-6%	·	·	·
Cc1oc2ncnc(N3CCOCC3)c2c1C(=O)NCc1ccccc1	23%[46 µM]	·	·	·	·	·
COc1ccc(/C=N/Nc2nccnc2Cl)c(OC)c1	-11%[46 µM]	5%	?	·	·	·
CC[C@@H](C)[C@@H](CO[C@@H](Cc1ccccc1)C(=O)N[C@@H](CCS(C)(=O)=O)C(=O)OC(C)C)NC[C@@H](N)CS	·	20%	·	·	·	·
SMILES	Lamin A splicing	CBFb RUNX1 block	MBNL1 CUG block	MBNL1 TRFRET	MBNL1-CUG Alpha	Menin-MLL HTRF
COc1cc2nc(N3CCN(C(=O)OCc4ccccc4)C(C(=O)NC(C)(C)C)C3)nc(N)c2cc1OC (stereo unspecified)	?	-1%	·	·	·	·
COC(=O)[C@H](COC(C)(C)C)NC(=O)O[C@@H]1C(=O)c2ccc(OC)cc2O[C@H]1c1cccc(C(F)(F)F)c1	·	-2%	·	·	·	·
O=C(NC1CCCCC1)c1ccccc1NC(=O)C1CC(=O)N(c2ccccc2)C1 (stereo unspecified)	-8%	-12%	40µM*	-10%	-5%	2%
Cc1cc(N2CCN(C)CC2)nc2ccc(NC(=S)NCCN3CCc4ccccc4C3)cc12	·	0%	25µM*	-20%	-25%	-19%
COc1cc2c(C#N)c(N3CCCC3)nc(N)c2c(N)n1	·	11%	?	·	·	·
CCCNC(=O)Nc1cc(OC)c(OC)cc1Cc1nccc2cc(OC)c(OC)cc12	·	·	25µM*	13µM*	0%	?
CC(C)(C)n1nnnc1C(c1cccs1)N1CCCC2(CCCCC2)C1 (stereo unspecified)	?	12%	?	·	·	·
Cc1ccc(-c2cc(-c3ccccc3C)[nH]n2)c(O)c1	?	-6%	20µM*	5%	4%	-2%
COc1ccc(S(=O)(=O)Nc2cc(OC)cc3cccnc23)cc1	·	6%	·	·	·	·
Cc1cc(N)c2cc(NC(=O)Nc3ccc4nc(C)cc(N)c4c3)ccc2n1	·	·	·	·	·	21µM*
CC(=O)CSc1nc(N)c(C#N)c(-c2cccs2)c1C#N	-4%	0%	245%	·	·	·
O=S(=O)(Nc1cccc2cccnc12)c1ccc(Br)cc1	·	16%	·	·	·	·
Cc1oc2c(c1C(=O)Nc1cccc(Br)c1)C1=NCCN1C=N2	-4%[46 µM]	·	·	·	·	·
O=C(NCCc1ccc(F)cc1)C(=O)NCC(c1cccs1)S(=O)(=O)c1ccc(Cl)cc1 (stereo unspecified)	-1%[46 µM]	·	·	·	·	·
O=c1n(-c2ccccc2)c(=O)n2n1CC[C@H]1/C(=N\OCc3ccccc3)[C@H]3O[C@@H]3[C@@H](O)[C@@H]12	·	6%[13.1 µM]	·	·	·	·
COC(=O)c1cccc(NC(=O)c2ccc[n+]([O-])c2)c1	·	·	40µM*	-24%	?	0%
COc1cc(OC)cc(C2=Nn3c(nnc3-c3ccccc3O)SC2)c1	·	0%	·	·	·	·
COc1ccc(/C=N/Nc2nccnc2Cl)cc1	-2%	2%	?	?	-13%	18%
O=c1cc(N2CCOCC2)oc2c1ccc1ccccc12	·	-25%	·	·	·	·
Cc1cc(N2CCN(C)CC2)nc2ccc(NC(=S)NCCCN3CCc4ccccc4C3)cc12	·	8%	?	·	·	·
Cn1c(=O)c2c(ncn2CCO)n(C)c1=O	?	-2%	1%	1%	0%	2%
